{"source": "paper PMC7862700", "about": "“An all-to-all approach to the identification of sequence-specific readers for epigenetic DNA modifications on cytosine”", "assay_in_all_cases": "DAPPL (digital affinity profiling via proximity ligation, sequencing); 10 mM Tris-HCl pH 7.5, 50 mM NaCl, 1 mM DTT, 4% glycerol, room temperature, 30 min; GST-TFs on glutathione beads, 16-mer random dsDNA library, 0.1% formaldehyde crosslink after washing; high values mean tight binding", "key": {"[1]": {"target": "T1, FEV (Homo sapiens, UniProt Q99581 1-238)", "T1 sequence": "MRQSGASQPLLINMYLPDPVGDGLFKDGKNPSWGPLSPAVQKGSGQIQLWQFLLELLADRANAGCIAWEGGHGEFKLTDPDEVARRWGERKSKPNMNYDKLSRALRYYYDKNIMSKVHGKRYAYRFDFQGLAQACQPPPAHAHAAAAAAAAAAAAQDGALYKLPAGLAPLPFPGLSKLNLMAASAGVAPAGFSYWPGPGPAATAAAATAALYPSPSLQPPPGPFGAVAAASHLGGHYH", "conditions": "protein: recombinant; tags: N-terminal GST; dsDNA, one strand shown", "summary_of_the_method": "(§1)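 Pools were built from human transcription factors expressed in yeast as GST fusions, captured on glutathione beads and DNA-barcoded, along with a tag-only sample. Incubation with 200 nmole of a 16-mer random double-stranded DNA library lasted 30 min at room temperature in Tris/NaCl/DTT/glycerol buffer, and was followed by washing, 0.1% formaldehyde crosslinking, proximity ligation, PCR amplification and Illumina NextSeq500 sequencing. Binding signal is the quotient of each hexamer's read frequency for a factor and its frequency for the tag-only sample.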"}, "[2]": {"target": "ETV5 (Homo sapiens, UniProt P41161 1-510)", "sequence (P41161 whole entry)": "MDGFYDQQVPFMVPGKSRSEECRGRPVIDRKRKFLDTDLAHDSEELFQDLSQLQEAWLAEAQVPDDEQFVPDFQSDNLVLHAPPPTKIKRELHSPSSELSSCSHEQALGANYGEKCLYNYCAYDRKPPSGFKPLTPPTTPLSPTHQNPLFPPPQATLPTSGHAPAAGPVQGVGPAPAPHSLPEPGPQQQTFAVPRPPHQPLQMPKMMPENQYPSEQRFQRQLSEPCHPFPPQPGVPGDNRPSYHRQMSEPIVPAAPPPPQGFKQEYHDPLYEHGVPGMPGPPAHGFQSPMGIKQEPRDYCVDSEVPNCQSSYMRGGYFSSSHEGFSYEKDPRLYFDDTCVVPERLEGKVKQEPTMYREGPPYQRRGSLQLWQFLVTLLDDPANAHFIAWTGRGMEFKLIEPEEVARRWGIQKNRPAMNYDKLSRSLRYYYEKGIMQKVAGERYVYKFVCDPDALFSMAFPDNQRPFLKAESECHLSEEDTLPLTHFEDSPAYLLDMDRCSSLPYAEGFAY", "conditions": "protein: recombinant; tags: N-terminal GST; dsDNA, one strand shown", "summary_of_the_method": "as §1"}, "[3]": {"target": "HSF1 (Homo sapiens, UniProt Q00613 1-529)", "sequence (Q00613 whole entry)": "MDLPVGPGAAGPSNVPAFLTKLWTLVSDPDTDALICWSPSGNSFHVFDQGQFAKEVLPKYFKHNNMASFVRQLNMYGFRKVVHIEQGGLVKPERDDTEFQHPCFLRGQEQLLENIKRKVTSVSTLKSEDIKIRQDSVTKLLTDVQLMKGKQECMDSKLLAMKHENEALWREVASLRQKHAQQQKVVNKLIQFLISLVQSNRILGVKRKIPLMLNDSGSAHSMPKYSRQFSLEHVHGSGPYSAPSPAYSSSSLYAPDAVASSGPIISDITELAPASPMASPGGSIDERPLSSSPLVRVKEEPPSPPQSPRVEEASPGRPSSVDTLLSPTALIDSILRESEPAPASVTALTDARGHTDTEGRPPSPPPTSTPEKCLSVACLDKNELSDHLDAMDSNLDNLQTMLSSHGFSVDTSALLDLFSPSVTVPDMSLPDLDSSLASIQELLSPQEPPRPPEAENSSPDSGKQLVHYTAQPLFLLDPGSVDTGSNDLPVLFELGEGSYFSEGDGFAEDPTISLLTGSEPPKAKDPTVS", "conditions": "protein: recombinant; tags: N-terminal GST; chain copies: 3; dsDNA, one strand shown", "summary_of_the_method": "as §1"}, "[4]": {"target": "T2, SPIC (Homo sapiens, UniProt Q8N5J4 1-248)", "T2 sequence": "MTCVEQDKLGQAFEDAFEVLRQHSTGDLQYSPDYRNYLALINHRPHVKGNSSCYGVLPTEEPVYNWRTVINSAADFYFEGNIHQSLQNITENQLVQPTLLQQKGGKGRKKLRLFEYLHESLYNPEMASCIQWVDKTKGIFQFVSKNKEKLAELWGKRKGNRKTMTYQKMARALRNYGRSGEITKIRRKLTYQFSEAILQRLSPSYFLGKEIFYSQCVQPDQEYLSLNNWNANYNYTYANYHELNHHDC", "conditions": "protein: recombinant; tags: N-terminal GST; dsDNA, one strand shown", "summary_of_the_method": "as §1"}, "[5]": {"target": "ELF4 (Homo sapiens, UniProt Q99607 1-663)", "sequence (Q99607 whole entry)": "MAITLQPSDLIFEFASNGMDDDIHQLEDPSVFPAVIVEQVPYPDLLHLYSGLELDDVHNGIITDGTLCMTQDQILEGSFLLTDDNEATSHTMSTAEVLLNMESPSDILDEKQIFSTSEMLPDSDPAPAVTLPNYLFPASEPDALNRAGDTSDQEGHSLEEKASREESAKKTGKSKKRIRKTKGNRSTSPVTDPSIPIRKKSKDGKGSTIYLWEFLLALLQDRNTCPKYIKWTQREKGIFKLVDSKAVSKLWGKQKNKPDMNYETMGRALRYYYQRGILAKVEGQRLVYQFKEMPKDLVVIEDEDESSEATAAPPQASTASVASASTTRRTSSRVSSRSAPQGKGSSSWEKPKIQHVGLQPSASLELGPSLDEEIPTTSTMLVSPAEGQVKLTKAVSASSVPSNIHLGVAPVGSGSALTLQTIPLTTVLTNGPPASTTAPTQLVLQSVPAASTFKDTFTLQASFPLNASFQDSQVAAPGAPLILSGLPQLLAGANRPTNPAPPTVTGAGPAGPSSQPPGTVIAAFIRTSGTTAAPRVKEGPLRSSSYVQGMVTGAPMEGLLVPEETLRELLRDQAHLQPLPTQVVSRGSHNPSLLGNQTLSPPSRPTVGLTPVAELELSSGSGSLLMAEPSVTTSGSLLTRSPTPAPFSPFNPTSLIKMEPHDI", "conditions": "protein: recombinant; tags: N-terminal GST; dsDNA, one strand shown", "summary_of_the_method": "as §1"}, "[6]": {"target": "T3, ELK4 (Homo sapiens, UniProt P28324-2 1-405)", "T3 sequence": "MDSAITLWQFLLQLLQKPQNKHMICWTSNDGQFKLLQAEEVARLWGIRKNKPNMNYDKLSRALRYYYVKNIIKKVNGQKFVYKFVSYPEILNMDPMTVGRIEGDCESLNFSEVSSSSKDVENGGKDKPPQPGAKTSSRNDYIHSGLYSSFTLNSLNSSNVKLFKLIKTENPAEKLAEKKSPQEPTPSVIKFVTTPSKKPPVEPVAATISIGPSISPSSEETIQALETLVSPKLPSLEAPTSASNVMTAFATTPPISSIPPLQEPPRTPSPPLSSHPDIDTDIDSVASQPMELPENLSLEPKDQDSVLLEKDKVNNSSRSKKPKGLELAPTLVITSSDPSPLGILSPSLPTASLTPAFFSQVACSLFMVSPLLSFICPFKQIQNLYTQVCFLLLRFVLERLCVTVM", "conditions": "protein: recombinant; tags: N-terminal GST; dsDNA, one strand shown", "summary_of_the_method": "as §1"}, "[7]": {"target": "T4, ETV2 (Homo sapiens, UniProt O00321 1-342)", "T4 sequence": "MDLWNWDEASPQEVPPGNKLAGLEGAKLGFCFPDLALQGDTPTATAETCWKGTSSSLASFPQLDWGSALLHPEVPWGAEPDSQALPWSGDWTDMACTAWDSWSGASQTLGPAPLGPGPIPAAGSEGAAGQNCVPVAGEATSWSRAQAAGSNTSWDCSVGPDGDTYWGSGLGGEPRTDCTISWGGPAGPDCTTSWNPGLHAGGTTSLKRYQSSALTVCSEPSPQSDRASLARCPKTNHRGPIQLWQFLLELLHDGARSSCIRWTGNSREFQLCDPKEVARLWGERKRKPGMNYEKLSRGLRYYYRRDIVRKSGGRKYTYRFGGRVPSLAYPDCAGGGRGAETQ", "conditions": "protein: recombinant; tags: N-terminal GST; dsDNA, one strand shown", "summary_of_the_method": "as §1"}, "[8]": {"target": "T5, ELF3 (Homo sapiens, UniProt P78545 1-371)", "T5 sequence": "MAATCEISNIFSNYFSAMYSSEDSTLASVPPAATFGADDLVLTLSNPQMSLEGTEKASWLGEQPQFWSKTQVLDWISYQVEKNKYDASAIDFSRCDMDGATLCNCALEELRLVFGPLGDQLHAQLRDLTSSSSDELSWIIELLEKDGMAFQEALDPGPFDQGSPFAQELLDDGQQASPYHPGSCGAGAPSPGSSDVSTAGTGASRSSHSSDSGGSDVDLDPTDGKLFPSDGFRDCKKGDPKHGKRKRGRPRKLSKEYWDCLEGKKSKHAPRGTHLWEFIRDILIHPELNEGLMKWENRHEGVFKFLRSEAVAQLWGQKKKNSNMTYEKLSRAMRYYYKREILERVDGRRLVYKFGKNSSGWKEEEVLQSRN", "conditions": "protein: recombinant; tags: N-terminal GST; dsDNA, one strand shown", "summary_of_the_method": "as §1"}, "[9]": {"target": "CRX (Homo sapiens, UniProt O43186 1-299)", "sequence (O43186 whole entry)": "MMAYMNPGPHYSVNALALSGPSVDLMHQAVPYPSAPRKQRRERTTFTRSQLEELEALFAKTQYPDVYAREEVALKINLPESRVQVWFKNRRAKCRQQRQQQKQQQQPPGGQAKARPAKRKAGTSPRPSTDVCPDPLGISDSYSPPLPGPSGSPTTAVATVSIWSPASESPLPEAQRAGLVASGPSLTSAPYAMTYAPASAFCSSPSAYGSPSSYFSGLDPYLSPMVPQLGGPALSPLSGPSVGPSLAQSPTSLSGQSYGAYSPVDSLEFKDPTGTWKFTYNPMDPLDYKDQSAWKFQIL", "conditions": "protein: recombinant; tags: N-terminal GST; dsDNA, one strand shown", "summary_of_the_method": "as §1"}, "[10]": {"target": "ETV1 (Homo sapiens, UniProt P50549 1-477)", "sequence (P50549 whole entry)": "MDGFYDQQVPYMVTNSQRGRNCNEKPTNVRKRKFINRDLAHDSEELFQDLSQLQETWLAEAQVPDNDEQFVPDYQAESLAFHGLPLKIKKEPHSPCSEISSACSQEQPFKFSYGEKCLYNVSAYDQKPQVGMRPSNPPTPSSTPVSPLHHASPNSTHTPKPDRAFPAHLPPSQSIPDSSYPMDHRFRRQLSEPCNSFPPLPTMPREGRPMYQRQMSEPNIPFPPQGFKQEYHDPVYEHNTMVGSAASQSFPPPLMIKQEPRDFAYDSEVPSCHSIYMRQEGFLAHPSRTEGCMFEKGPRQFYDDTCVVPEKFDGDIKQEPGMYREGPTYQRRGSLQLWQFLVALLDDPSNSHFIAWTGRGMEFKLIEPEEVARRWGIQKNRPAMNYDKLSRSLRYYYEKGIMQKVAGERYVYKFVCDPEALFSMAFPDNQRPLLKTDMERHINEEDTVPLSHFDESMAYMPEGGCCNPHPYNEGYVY", "conditions": "protein: recombinant; tags: N-terminal GST; dsDNA, one strand shown", "summary_of_the_method": "as §1"}}}
{"sequence": "CTCCAG", "values": [{"measurement": "binding signal", "setting": "[1]", "value": "1.13 fold enrichment (6-mer frequency, TF over GST control)"}, {"measurement": "binding signal", "setting": "[2]", "value": "1.17 fold enrichment (6-mer frequency, TF over GST control)"}, {"measurement": "binding signal", "setting": "[3]", "value": "1.65 fold enrichment (6-mer frequency, TF over GST control)"}, {"measurement": "binding signal", "setting": "[4]", "value": "1.16 fold enrichment (6-mer frequency, TF over GST control)"}, {"measurement": "binding signal", "setting": "[5]", "value": "1.21 fold enrichment (6-mer frequency, TF over GST control)"}, {"measurement": "binding signal", "setting": "[6]", "value": "1.18 fold enrichment (6-mer frequency, TF over GST control)"}, {"measurement": "binding signal", "setting": "[7]", "value": "1.33 fold enrichment (6-mer frequency, TF over GST control)"}, {"measurement": "binding signal", "setting": "[8]", "value": "1.02 fold enrichment (6-mer frequency, TF over GST control)"}, {"measurement": "binding signal", "setting": "[9]", "value": "1.1 fold enrichment (6-mer frequency, TF over GST control)"}, {"measurement": "binding signal", "setting": "[10]", "value": "1.16 fold enrichment (6-mer frequency, TF over GST control)"}]}
